In the library only some 1.5% were active in any assay of this set; here they are far more common.
S1P2 ag: agonists of human S1P2 receptor | AID 729 | activation, % at 4.5 µM | hit rate 0.46% among 97,000 | S1P2-expressing cell line, agonist reporter read-out; in the data active = activation above about 16%
Mac1 fbg inh: inhibitors of human CD11b/CD18 binding to fibrinogen; P05107+P11215; hit rate 0.54% among 93,000; inhibition, % at 10 µM; K562 CD11b/CD18 adhesion to fibrinogen, ATPlite luminescence; Mn2+ added to activate the integrin;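 active = primary inhibition of 50% or more at 10 µM, then 40% or more on retest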
GALR2 antag: blocks the human galanin receptor 2; inhibition, % at 4 µM; hit rate 0.39% among 140,000; GALR2-expressing cells, antagonist mode; O43603; in the data active = inhibition above about 27%;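 also: cells stimulated with galanin 1-16 at roughly its EC80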
Mac1 fbg enh: enhancers of human CD11b/CD18 binding to fibrinogen. P05107+P11215. hit rate 0.07% among 93,000. activation, % at 10 µM. K562 CD11b/CD18 adhesion to fibrinogen, ATPlite luminescence;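 active = 10 µM primary screen giving 50% or more activity, confirmed by 40% or more on retest at that dose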
S1P2 antag: S1P2 (human) receptor antagonism. O95136. cell-based S1P2 antagonist assay, inhibition at 5 uM. inhibition, % at 5 µM. hit rate 0.21% among 97,000. AID 736; in the data active = inhibition above about 45%;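 also: CRE beta-lactamase reporter cells expressing human S1P2 stimulated with S1P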
GALR2 agonist: GALR2 (human) receptor agonism; O43603; GALR2-expressing cells, agonist activation read-out; activation, % (concentration not given with the values); hit rate 0.48% among 140,000; in the data active = activation above about 5%, passing the limit was not always enough
GALR2 ag confirm: confirmation of human galanin receptor 2 (GALR2) agonists; shares compounds with GALR2 agonist; GALR2-expressing cells, agonist activation; activation, % at 5.6 µM; hit rate 10% among 460; AID 864; in the data active = activation above about 8.4%
BLA activ ctr: beta-lactamase activation, GALR2 counterscreen. shares compounds with GALR2 agonist. CHO NFAT-bla reporter, beta-lactamase FRET activation. activation, % at 5.6 µM. hit rate 10% among 460. AID 865;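 active = activation above the screen-wide mean activation plus 3 SD, cut at about 8% in these data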
Of the large screens only hits and unclear results are named; the others gave an inactive call (follow-up assays come after a bar, where shown).

CCOC(=O)N/N=C(\C)c1ccccc1OC(F)F	none (no result: S1P2 ag, Mac1 fbg inh, Mac1 fbg enh, S1P2 antag)
COc1ccc(C2CC3(CC(C)(C)NC(SC)=N3)Oc3cc(O)cc(C)c32)cc1 (stereo unspecified)	GALR2 agonist 19 (no result: S1P2 ag, Mac1 fbg inh, Mac1 fbg enh, S1P2 antag) | GALR2 ag confirm 25 | BLA activ ctr 84
CCN(CC)c1ccc(Nc2nc(N3CCOCC3)c3ccccc3n2)cc1	Mac1 fbg inh 65
Cc1c(C=O)c(=O)n(-c2ccccc2)n1-c1ccccc1	none (no result: S1P2 ag, Mac1 fbg inh, Mac1 fbg enh, S1P2 antag)
COc1ccc(C(=O)N2CCC(O)(c3ccc(F)cc3)CC2)cc1OC	GALR2 agonist 98 | GALR2 ag confirm inactive | BLA activ ctr inactive
O=C(Cc1n[nH]c(=O)[nH]c1=O)N/N=C/c1cccc(O)c1	GALR2 agonist 14.9 | GALR2 ag confirm inactive | BLA activ ctr inactive
COC(=O)[C@@]1(Cc2ccc(F)cc2)[C@H]2c3cc(C(=O)N(C)C)n(Cc4c(CO)[nH]cc(C)c4=O)c3C[C@H]2CN1C(=O)c1ccccc1	none (no result: S1P2 ag, Mac1 fbg inh, Mac1 fbg enh, S1P2 antag)
Cc1ccc(S(=O)(=O)N2CCOCC2)cc1C(=O)OCC(=O)NC1CCS(=O)(=O)C1 (stereo unspecified)	none (no result: S1P2 ag, Mac1 fbg inh, Mac1 fbg enh, S1P2 antag)
Cc1cc2c(c(=O)n1Cc1cccnc1)C(c1ccccc1)C(C#N)=C(N)O2 (stereo unspecified)	none
CCOC(=O)c1c(NC(=O)c2nn(CC)cc2Br)c(C#N)nn1-c1ccccc1	none
COc1cccc(CN(C)C(=O)Nc2cccc(C(F)(F)F)c2)c1OC	none (no result: S1P2 ag, S1P2 antag)
Cn1nnnc1SCc1ccc([N+](=O)[O-])cc1	none (no result: S1P2 ag, Mac1 fbg inh, Mac1 fbg enh, S1P2 antag)
Cc1cc(C)cc(OCC(=O)NNC(=O)CN2C(=O)c3ccccc3C2=O)c1	none (no result: S1P2 ag, Mac1 fbg inh, Mac1 fbg enh, S1P2 antag)
CCCOc1nc2c(c(=O)n(C)c(=O)n2C)n1CCC	GALR2 agonist 7.8 (no result: S1P2 ag, S1P2 antag)
COc1cccc2sc(Nc3nc4ccc(NC(C)=O)cc4s3)nc12	GALR2 agonist 10 (no result: S1P2 ag, Mac1 fbg inh, Mac1 fbg enh, S1P2 antag) | GALR2 ag confirm inactive | BLA activ ctr inactive
CC1(C)CC(O)C(C(O)c2cccc([N+](=O)[O-])c2)C(C)(C)N1 (stereo unspecified)	none (no result: S1P2 ag, Mac1 fbg inh, Mac1 fbg enh, S1P2 antag)
COc1ccc([N+](=O)[O-])cc1NC(=O)c1ccc(CN(c2ccccc2)S(C)(=O)=O)cc1	none (no result: S1P2 ag, S1P2 antag)
CCCCCCc1cc2cc(S(=O)(=O)c3ccc(C)cc3)c(=O)oc2cc1O	GALR2 agonist 45 (no result: S1P2 ag, Mac1 fbg inh, Mac1 fbg enh, S1P2 antag) | GALR2 ag confirm 15 | BLA activ ctr 42
Cc1ccc(C(=O)Oc2ccccc2N2C(=O)C3C4CCC(C4)C3C2=O)cc1 (stereo unspecified)	none (no result: S1P2 ag, Mac1 fbg inh, Mac1 fbg enh, S1P2 antag)
c1ccc2c(c1)[nH]c1nc(SCCN3CCOCC3)nnc12	none
Cc1ccc(S(=O)(=O)NC(=O)NCc2ccc3c(c2)OCO3)cc1	GALR2 agonist 152 | GALR2 ag confirm inactive | BLA activ ctr inactive
CC1(C)CSC(=NCc2ccccc2)N1C(=O)c1cccc([N+](=O)[O-])c1	none (no result: S1P2 ag, S1P2 antag)
Cc1ccc(S(=O)(=O)NN=C2C3CC4CC(C3)CC2C4)cc1[N+](=O)[O-]	none (no result: S1P2 ag, Mac1 fbg inh, Mac1 fbg enh, S1P2 antag)
Cc1[nH]n(-c2ncc(-c3ccccc3)s2)c(=O)c1C(c1ccc(Cl)cc1)C(C#N)C#N (stereo unspecified)	none (no result: S1P2 ag, Mac1 fbg inh, Mac1 fbg enh, S1P2 antag)
O=C(Nc1ccc(Br)cc1)c1ccc(N2C(=O)C3CC=C(Cl)CC3C2=O)cc1 (stereo unspecified)	GALR2 agonist 12 | GALR2 ag confirm inactive | BLA activ ctr inactive
CCc1cccc(C)c1NC(=S)NCC(c1cccnc1)N1CCOCC1 (stereo unspecified)	none (no result: S1P2 ag, S1P2 antag)
COC(=O)c1cc(NC(=O)CSc2nncn2C)cc(C(=O)OC)c1	GALR2 agonist 16 | GALR2 ag confirm inactive | BLA activ ctr inactive
Cc1ccc(NC2=C/C(=N/S(=O)(=O)c3cccs3)c3ccccc3C2=O)cc1C	none (no result: S1P2 ag, Mac1 fbg inh, Mac1 fbg enh, S1P2 antag)
CN(C)c1ccc(-c2nc3ccccc3n2C)cc1	Mac1 fbg inh 78
Cc1ccc(OCc2nc(-c3ccccn3)n[nH]2)cc1	GALR2 agonist 72.6 | GALR2 ag confirm inactive | BLA activ ctr inactive
Cc1nn(Cc2c(Cl)cccc2Cl)c(C)c1NC(=O)c1sc2ccccc2c1Cl	GALR2 agonist 12 | GALR2 ag confirm inactive | BLA activ ctr inactive
COc1cccc(NC(=S)NCc2cccs2)c1	none (no result: S1P2 ag, Mac1 fbg inh, Mac1 fbg enh, S1P2 antag)
